DT40 TDP1 no CPT – qHTS for Inhibitors of human tyrosyl-DNA phosphodiesterase 1 (TDP1): qHTS in cells in absence of CPT; DT40 Tdp1-/- hTDP1 cells, no CPT, ATP luminescence, 48 h; Potency, µM (highest dose often 46.2 µM), usual class: inhibitors; 420,000 compounds, 15% hits; AID 686978, 2013; note: nearly all actives have a fitted effect of over 55% in size
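Compound effects on proliferation are scored in DT40 Tdp1-/-;hTDP1 cells in the absence of CPT. ATP levels (CellTiter-Glo luminescence) are recorded after a ≥48 hr, 37 °C incubation.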
HT1080 IDH1KD tx – qHTS for induction of synthetic lethality in tumor cells producing 2HG: qHTS for the HT-1080-IDH1KD cell line; HT-1080 IDH1 knockdown viability, ATP luminescence, 48 h; Potency, µM (titrated, usually from 46.1 µM), most hits filed as cytotoxic; 360,000 compounds, 2% hits
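Luminescent ATP read-out (CellTiter-Glo, 10 min at room temperature) after 48 h compound exposure at 37 °C gave viability of IDH1-knockdown HT-1080 cells. Activity was normalised to DMSO and cell-free wells, then fitted as concentration-response curves.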
KB-V1 MDR tox – qHTS assay for MDR1-selective chemotherapeutics: Primary screen using the drug-selected MDR subline cells KB-V1 | KB-V1 MDR cells viability, CellTiter-Glo, 72 h | Potency, µM (doses to about 46.1 µM), hits mostly cytotoxic | 400,000 compounds, 3.4% hits | AID 1347076, 2019; note: nearly all actives have a fitted effect of over 60% in size
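KB-V1, DMEM (no phenol red) + 10% FBS; cpd pin-transferred, titration series; 72 h, 37 degrees C; CellTiter-Glo, luminescence. Data normalized, curve-fit.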
TDP1 cell CPT – qHTS for Inhibitors of human tyrosyl-DNA phosphodiesterase 1 (TDP1): qHTS in cells in presence of CPT. chicken DT40 Tdp1-/-;hTDP1 cells + 20 nM CPT, ATP luminescence, 48 h. Potency, µM (highest dose often 46.2 µM), hits mostly inhibitors. 420,000 compounds, 12% hits; note: nearly all actives have a fitted effect of over 55% in size
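Chicken DT40 Tdp1-/- cells stably complemented with human TDP1 were seeded at 400 cells/well in medium containing 20 nM camptothecin, exposed to pin-transferred compounds, and grown at 37 °C for at least 48 hr. Viability was read as ATP luminescence.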
KB-3-1 cytotox – qHTS assay for MDR1-selective chemotherapeutics: Primary screen using the parental adenocarcinoma cell KB-3-1 | KB-3-1 viability, CellTiter-Glo ATP luminescence, 72 h | 400,000 compounds, 1.4% hits | Potency, µM (doses to about 46.1 µM), usual class: cytotoxic; note: nearly all actives have a fitted effect of over 60% in size
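Parental KB-3-1 viability, qHTS format: 72 h compound exposure, 37 °C; CellTiter-Glo; media-only wells and DMSO plates as controls; concentration-effect fits on corrected data.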
HT1080-NT tox – qHTS for induction of synthetic lethality in tumor cells producing 2HG: qHTS for the HT-1080-NT fibrosarcoma cell line; HT-1080-NT fibrosarcoma viability, CellTiter-Glo ATP luminescence, 48 h; Potency, µM (series often up to 46.1 µM), usual class: cytotoxic; 360,000 compounds, 1.6% hits;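 note: NT is the 2HG producing partner of a matched IDH1 knockdown line; nearly all actives have a fitted effect of over 55% in size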
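750 cells/well, RPMI + 5% FBS; 2 h settle, compound pin-transfer, 48 h at 37 degrees C. CellTiter-Glo 10 min RT, luminescence. Normalized to DMSO and media-only wells.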
Of the large screens only hits and unclear results are named; the others gave an inactive call. The list is not random: actives were taken first. Their share in the collection is about 19%. Calls come from the whole dose curve; as a rule, active = well fitted curve in the direction sought with a large enough effect; inconclusive = small, poorly fitted or top-dose-only effect, or another doubt; inactive = no such curve, though single readings can be large; an effect the other way counts as inactive or inconclusive.

CCOc1ccccc1NC(=O)Cn1c(=O)n(-c2ccc(C)c(C)c2)c(=O)c2oc3ccccc3c21	DT40 TDP1 no CPT inconclusive (no result: HT1080 IDH1KD tx, KB-V1 MDR tox, KB-3-1 cytotox, HT1080-NT tox)
CC(C)(C)C1=CC(=O)C(=O)C(C(C)(C)C)=C1	DT40 TDP1 no CPT 1.3µM, HT1080 IDH1KD tx inconclusive, KB-V1 MDR tox 13µM, TDP1 cell CPT 0.65µM, HT1080-NT tox inconclusive
CCOc1ccc(NS(=O)(=O)c2cc(Br)cc3c2N(C(=O)C2CC2)CC3)cc1	DT40 TDP1 no CPT inconclusive, TDP1 cell CPT inconclusive (no result: HT1080 IDH1KD tx, HT1080-NT tox)
C=CC[C@@H](Cc1ccc(F)cc1)C(=O)OC[C@H]1CCCN1C(=O)[C@H](CC=C)CC(=O)N[C@H](CO)Cc1ccccc1	DT40 TDP1 no CPT inconclusive, TDP1 cell CPT 20.6µM
CCC/C=C/c1ccc(CN2C(C)C(=O)N(Cc3cn(CCC4OCCO4)nn3)CCS2(=O)=O)cc1 (configuration not stated)	DT40 TDP1 no CPT 15µM, TDP1 cell CPT inconclusive
COc1cc(C(=O)NCCNc2nc3cc(C)ccc3cc2C#N)cc(OC)c1OC	DT40 TDP1 no CPT 16µM, TDP1 cell CPT inconclusive
O=C(NCc1ccc2c(c1)OCO2)c1cc(-c2ccncc2)nc2ccccc12	DT40 TDP1 no CPT inconclusive, KB-V1 MDR tox inconclusive, TDP1 cell CPT 16.4µM
Cc1cccc(C)c1NC(=O)N1CCC(c2nc3ccccc3o2)CC1	KB-V1 MDR tox 20.6µM
Nc1cc(=O)[nH]c(SCCSc2cc(Cl)ccc2Cl)n1	KB-V1 MDR tox 0.41µM, TDP1 cell CPT inconclusive, KB-3-1 cytotox 0.73µM
O=C(N/N=C/C=C/c1ccco1)c1ccncc1	none
CC1(C)CC2CC(C)(CN2C(=S)Nc2ccccc2)C1 (configuration not stated)	DT40 TDP1 no CPT inconclusive, KB-V1 MDR tox inconclusive, TDP1 cell CPT inconclusive
CC1CCC(NC(=O)C2(C)Cc3ccccc3C(=O)N2Cc2ccccc2Cl)CC1 (configuration not stated)	DT40 TDP1 no CPT 23µM, TDP1 cell CPT inconclusive (no result: HT1080 IDH1KD tx, KB-V1 MDR tox, KB-3-1 cytotox, HT1080-NT tox)
O=C(Nc1ccc([N+](=O)[O-])cc1)c1ccc(Cn2cc([N+](=O)[O-])cn2)cc1	DT40 TDP1 no CPT 13µM, HT1080 IDH1KD tx inconclusive, TDP1 cell CPT 18.4µM, HT1080-NT tox inconclusive
CN1C[C@@H]2C(c3ccccc3)C3(c4ccccc4)CC2(C3)[C@H]1c1ccccc1 (some centres not stated)	DT40 TDP1 no CPT inconclusive, TDP1 cell CPT 26µM
Cc1ccc(S(=O)(=O)N2C[C@H]3C(=O)C[C@@H](c4ccc(Cl)cc4)N(S(=O)(=O)c4ccc(C)cc4)[C@H]3C[C@H]2c2ccc(Cl)cc2)cc1	none
COc1ccccc1N(C)S(=O)(=O)c1ccc(C(=O)NCC2CCCCC2)cc1	DT40 TDP1 no CPT 18µM, KB-V1 MDR tox inconclusive, TDP1 cell CPT inconclusive
Cc1cc(C)c(NS(=O)(=O)c2ccc(NC(=O)c3cccs3)cc2)c(C)c1	none
COc1ccc2sc(-c3ccccc3OC)c(-c3ccc(OCCN(C)C)cc3)c2c1	DT40 TDP1 no CPT 20.6µM, HT1080 IDH1KD tx inconclusive, TDP1 cell CPT 16.4µM, HT1080-NT tox inconclusive
Cc1ccc(N2CCN(C(=O)Cn3ncc4c([nH]c5ccc(C)cc54)c3=O)CC2)c(C)c1	none (no result: HT1080 IDH1KD tx, HT1080-NT tox)
C[C@@H]1CN([C@@H](C)CO)C(=O)CCCn2nncc2CO[C@H]1CN(C)Cc1ccccc1C(F)(F)F	DT40 TDP1 no CPT inconclusive, KB-V1 MDR tox inconclusive, TDP1 cell CPT 18µM
CC(=O)Nc1cc(-c2ccc(S(C)(=O)=O)cc2)cn2c(-c3ccc(F)cc3)cnc12	DT40 TDP1 no CPT inconclusive, TDP1 cell CPT inconclusive
Cc1ccc(S(=O)(=O)N2CCC(n3c(C)nc4cccnc43)CC2)c(C)c1	DT40 TDP1 no CPT 7.31µM, TDP1 cell CPT 6.51µM (no result: HT1080 IDH1KD tx, HT1080-NT tox)
